This is an account of results in paper PMC11006913.

What all share (assay): PBM; 200 nM protein, PBS
Common to all, as to settings: dsDNA, one strand shown

For test [1], the target named is HOXB9 (Homo sapiens, UniProt P17482 171-250, T197M).
Test [2] has as its target ALX4 (Homo sapiens, UniProt Q9H161 200-286).
Test [3] concerns the target ALX4 (Homo sapiens, UniProt Q9H161 200-286, Q225E).
Test [4] deals with HOXB9 (Homo sapiens, UniProt P17482 171-250).
Test [5] concerns the target HOXB9 (Homo sapiens, UniProt P17482 171-250, R186Q).
In test [6] the target is HOXC9 (Homo sapiens, UniProt P31274 178-260, K195R).
Sequence of HOXC9 (Homo sapiens, UniProt P31274 178-260, K195R) (P31274 178-260 K195R): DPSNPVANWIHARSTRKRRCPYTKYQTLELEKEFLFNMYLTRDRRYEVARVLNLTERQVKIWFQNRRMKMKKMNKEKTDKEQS
The target in test [7] is HOXC9 (Homo sapiens, UniProt P31274 178-260).
Sequence of HOXC9 (Homo sapiens, UniProt P31274 178-260) (P31274 178-260): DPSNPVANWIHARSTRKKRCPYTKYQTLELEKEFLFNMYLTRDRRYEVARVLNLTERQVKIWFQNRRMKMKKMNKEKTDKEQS
For test [8], the target named is ALX1 (Homo sapiens, UniProt Q15699 118-204, L144V).
Sequence of ALX1 (Homo sapiens, UniProt Q15699 118-204, L144V) (Q15699 118-204 L144V): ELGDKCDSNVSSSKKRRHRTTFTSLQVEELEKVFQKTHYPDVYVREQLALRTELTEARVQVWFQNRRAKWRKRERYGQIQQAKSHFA
Test [9] addresses HOXC9 (Homo sapiens, UniProt P31274 178-260, R193K).
The target of test [10] is ALX1 (Homo sapiens, UniProt Q15699 118-204, L144R).
Sequence of ALX1 (Homo sapiens, UniProt Q15699 118-204, L144R) (Q15699 118-204 L144R): as the sequence (Q15699 118-204 L144V) above, with V27R counted along it
In test [11] the target is HOXC9 (Homo sapiens, UniProt P31274 178-260, R222W).
Sequence of HOXC9 (Homo sapiens, UniProt P31274 178-260, R222W) (P31274 178-260 R222W): as the sequence (P31274 178-260) above, with R45W counted along it
The target of test [12] is ALX1 (Homo sapiens, UniProt Q15699 118-204).
Sequence of ALX1 (Homo sapiens, UniProt Q15699 118-204) (Q15699 118-204): as the sequence (Q15699 118-204 L144V) above, with V27L counted along it
For test [13], the target named is HOXC10 (Homo sapiens, UniProt Q9NYD6 254-340).
Sequence of HOXC10 (Homo sapiens, UniProt Q9NYD6 254-340) (Q9NYD6 254-340): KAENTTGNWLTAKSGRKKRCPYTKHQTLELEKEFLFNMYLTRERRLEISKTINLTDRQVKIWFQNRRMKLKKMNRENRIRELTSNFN
Test [14] addresses HOXC10 (Homo sapiens, UniProt Q9NYD6 254-340, K271E).
Test [15] concerns the target T1, PAX4 (Homo sapiens, UniProt O43316 9-242, R200K).
T1 sequence: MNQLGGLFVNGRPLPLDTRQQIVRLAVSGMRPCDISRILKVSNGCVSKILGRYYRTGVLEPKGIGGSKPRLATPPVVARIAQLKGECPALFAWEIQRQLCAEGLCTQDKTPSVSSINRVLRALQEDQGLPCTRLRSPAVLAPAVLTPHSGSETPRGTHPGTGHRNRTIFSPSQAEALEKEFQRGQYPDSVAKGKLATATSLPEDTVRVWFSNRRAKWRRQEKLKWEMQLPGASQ

In test [16] the target is T2, PAX4 (Homo sapiens, UniProt O43316 9-242).
T2 sequence: T1 sequence with K192R

Test [17] concerns the target MSX2 (Homo sapiens, UniProt P35548 130-214, R199I).
For test [18], the target named is T3, PAX4 (Homo sapiens, UniProt O43316 9-242, R200Q).
T3 sequence: T1 sequence with K192Q

For test [19], the target named is T4, PAX4 (Homo sapiens, UniProt O43316 9-242, F177V).
T4 sequence: T1 sequence with F169V, K192R

Test [20] addresses MSX2 (Homo sapiens, UniProt P35548 130-214).
Test [21] addresses T5, PAX4 (Homo sapiens, UniProt O43316 9-242, F177Y).
T5 sequence: T1 sequence with F169Y, K192R

Test [22] has as its target PROP1 (Homo sapiens, UniProt O75360 56-141).
Test [23] concerns the target PROP1 (Homo sapiens, UniProt O75360 56-141, R99H).
Test [24] deals with PROP1 (Homo sapiens, UniProt O75360 56-141, F88S).
Sequence of PROP1 (Homo sapiens, UniProt O75360 56-141, F88S) (O75360 56-141 F88S): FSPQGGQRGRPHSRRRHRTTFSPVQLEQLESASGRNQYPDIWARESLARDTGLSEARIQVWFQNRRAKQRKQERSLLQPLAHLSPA
Test [25] addresses MSX2 (Homo sapiens, UniProt P35548 130-214, F161Y).
For test [26], the target named is T6, PAX4 (Homo sapiens, UniProt O43316 9-242, R227W).
T6 sequence: T1 sequence with K192R, R219W

In a further test the target is PRRX1 (Homo sapiens, UniProt P54821 80-166, F113S).
Sequence of PRRX1 (P54821 80-166 F113S): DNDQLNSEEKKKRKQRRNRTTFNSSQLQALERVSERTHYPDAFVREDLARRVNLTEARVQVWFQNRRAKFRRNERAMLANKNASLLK
Test [27] concerns the target HOXB6 (Homo sapiens, UniProt P17509 132-218, K202E).
The target in test [28] is HOXB6 (Homo sapiens, UniProt P17509 132-218).
Sequence of HOXB6 (Homo sapiens, UniProt P17509 132-218) (P17509 132-218): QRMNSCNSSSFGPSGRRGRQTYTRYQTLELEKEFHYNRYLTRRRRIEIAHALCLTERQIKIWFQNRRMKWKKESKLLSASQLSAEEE

Numbering of substitutions follows the chain as printed.

Sequence of MSX2 (Homo sapiens, UniProt P35548 130-214, R199I) (P35548 130-214 R199I): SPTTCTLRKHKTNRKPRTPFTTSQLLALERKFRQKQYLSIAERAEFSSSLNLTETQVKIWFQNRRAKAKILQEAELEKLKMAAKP
Sequence of HOXB9 (Homo sapiens, UniProt P17482 171-250, R186Q) (P17482 171-250 R186Q): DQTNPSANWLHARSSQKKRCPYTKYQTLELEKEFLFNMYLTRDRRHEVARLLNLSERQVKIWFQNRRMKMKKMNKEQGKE
Sequence of MSX2 (Homo sapiens, UniProt P35548 130-214, F161Y) (P35548 130-214 F161Y): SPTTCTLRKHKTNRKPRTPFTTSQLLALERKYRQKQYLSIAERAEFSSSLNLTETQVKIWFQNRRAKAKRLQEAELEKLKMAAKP
Sequence of HOXB9 (Homo sapiens, UniProt P17482 171-250) (P17482 171-250): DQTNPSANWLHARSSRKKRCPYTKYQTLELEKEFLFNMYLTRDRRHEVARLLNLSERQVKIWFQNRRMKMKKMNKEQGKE
Sequence of MSX2 (Homo sapiens, UniProt P35548 130-214) (P35548 130-214): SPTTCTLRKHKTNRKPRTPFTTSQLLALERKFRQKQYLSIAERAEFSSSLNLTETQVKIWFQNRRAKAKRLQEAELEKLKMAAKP
Sequence of HOXB9 (Homo sapiens, UniProt P17482 171-250, T197M) (P17482 171-250 T197M): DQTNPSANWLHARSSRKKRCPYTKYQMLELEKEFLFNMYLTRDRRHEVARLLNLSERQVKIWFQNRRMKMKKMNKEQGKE
Sequence of HOXC10 (Homo sapiens, UniProt Q9NYD6 254-340, K271E) (Q9NYD6 254-340 K271E): as the sequence (Q9NYD6 254-340) above, with K18E counted along it
Sequence of HOXB6 (Homo sapiens, UniProt P17509 132-218, K202E) (P17509 132-218 K202E): as the sequence (P17509 132-218) above, with K71E counted along it
Sequence of ALX4 (Homo sapiens, UniProt Q9H161 200-286, Q225E) (Q9H161 200-286 Q225E): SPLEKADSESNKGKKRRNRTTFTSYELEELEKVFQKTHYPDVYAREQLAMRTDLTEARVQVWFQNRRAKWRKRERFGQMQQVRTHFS
Sequence of ALX4 (Homo sapiens, UniProt Q9H161 200-286) (Q9H161 200-286): as the sequence (Q9H161 200-286 Q225E) above, with E26Q counted along it
Sequence of HOXC9 (Homo sapiens, UniProt P31274 178-260, R193K) (P31274 178-260 R193K): as the sequence (P31274 178-260) above, with R16K counted along it
Sequence of PROP1 (Homo sapiens, UniProt O75360 56-141) (O75360 56-141): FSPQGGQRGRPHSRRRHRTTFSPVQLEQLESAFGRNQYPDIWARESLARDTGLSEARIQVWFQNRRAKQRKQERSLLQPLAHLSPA
Sequence of PROP1 (Homo sapiens, UniProt O75360 56-141, R99H) (O75360 56-141 R99H): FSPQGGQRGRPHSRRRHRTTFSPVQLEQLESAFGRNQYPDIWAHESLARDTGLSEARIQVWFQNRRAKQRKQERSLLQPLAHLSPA

Turning to TCCCGGGA, the binding signal in the test with HOXB9 [1] was 8.9 upbm affinity estimate (log intensity, higher = more binding, comparable within an allelic series); in the test with ALX4 [2], 8.7 upbm affinity estimate (log intensity, higher = more binding, comparable within an allelic series); with ALX4 [3], 8.23 upbm affinity estimate (log intensity, higher = more binding, comparable within an allelic series); with HOXB9 [4], 8.93 upbm affinity estimate (log intensity, higher = more binding, comparable within an allelic series); in the test with HOXB9 [5], 8.89 upbm affinity estimate (log intensity, higher = more binding, comparable within an allelic series).
As to CCCAGGCC, the binding signal is 8.39 upbm affinity estimate (log intensity, higher = more binding, comparable within an allelic series) in the test with HOXB9 [1]; 9.5 upbm affinity estimate (log intensity, higher = more binding, comparable within an allelic series) in the test with HOXC9 [6]; 8.27 upbm affinity estimate (log intensity, higher = more binding, comparable within an allelic series) with HOXB9 [4]; 9.64 upbm affinity estimate (log intensity, higher = more binding, comparable within an allelic series) with HOXC9 [7]; 6.55 upbm affinity estimate (log intensity, higher = more binding, comparable within an allelic series) with ALX1 [8]; 9.51 upbm affinity estimate (log intensity, higher = more binding, comparable within an allelic series) with HOXC9 [9]. For the same sequence, the binding signal with ALX1 [10] was 6.47 upbm affinity estimate (log intensity, higher = more binding, comparable within an allelic series); with HOXB9 [5], 8.29 upbm affinity estimate (log intensity, higher = more binding, comparable within an allelic series); with HOXC9 [11] it was 9.62 upbm affinity estimate (log intensity, higher = more binding, comparable within an allelic series); with ALX1 [12], 6.28 upbm affinity estimate (log intensity, higher = more binding, comparable within an allelic series).
Turning to GAGTCTCC, the binding signal with HOXB9 [1] was 8.54 upbm affinity estimate (log intensity, higher = more binding, comparable within an allelic series); with HOXC10 [13], 10 upbm affinity estimate (log intensity, higher = more binding, comparable within an allelic series); with HOXB9 [4], 8.49 upbm affinity estimate (log intensity, higher = more binding, comparable within an allelic series); in the test with HOXC10 [14] it was 9.99 upbm affinity estimate (log intensity, higher = more binding, comparable within an allelic series); with HOXB9 [5] it was 8.45 upbm affinity estimate (log intensity, higher = more binding, comparable within an allelic series).
Regarding GCTCTCCC, the binding signal is 8.34 upbm affinity estimate (log intensity, higher = more binding, comparable within an allelic series) with HOXB9 [1]; 9.21 upbm affinity estimate (log intensity, higher = more binding, comparable within an allelic series) with PAX4 [15]; 9.22 upbm affinity estimate (log intensity, higher = more binding, comparable within an allelic series) in the test with PAX4 [16]; 8.35 upbm affinity estimate (log intensity, higher = more binding, comparable within an allelic series) in the test with HOXB9 [4]; 9.54 upbm affinity estimate (log intensity, higher = more binding, comparable within an allelic series) with MSX2 [17]; 9.3 upbm affinity estimate (log intensity, higher = more binding, comparable within an allelic series) in the test with PAX4 [18]. The binding signal was 9.23 upbm affinity estimate (log intensity, higher = more binding, comparable within an allelic series) with PAX4 [19]; 9.45 upbm affinity estimate (log intensity, higher = more binding, comparable within an allelic series) with MSX2 [20]; 9.16 upbm affinity estimate (log intensity, higher = more binding, comparable within an allelic series) with PAX4 [21]; 6.88 upbm affinity estimate (log intensity, higher = more binding, comparable within an allelic series) with PROP1 [22]; 6.87 upbm affinity estimate (log intensity, higher = more binding, comparable within an allelic series) with PROP1 [23]; 8.35 upbm affinity estimate (log intensity, higher = more binding, comparable within an allelic series) in the test with HOXB9 [5]. The binding signal with PROP1 [24] is 6.53 upbm affinity estimate (log intensity, higher = more binding, comparable within an allelic series); with MSX2 [25], 9.57 upbm affinity estimate (log intensity, higher = more binding, comparable within an allelic series); with PAX4 [26], 9.27 upbm affinity estimate (log intensity, higher = more binding, comparable within an allelic series).
With AATTATAT, the binding signal with HOXB9 [1] was 9.99 upbm affinity estimate (log intensity, higher = more binding, comparable within an allelic series); with PRRX1 it was 11.1 upbm affinity estimate (log intensity, higher = more binding, comparable within an allelic series); with HOXB6 [27] it was 9.99 upbm affinity estimate (log intensity, higher = more binding, comparable within an allelic series).
Turning to CGTGAAGC, the binding signal was 8.57 upbm affinity estimate (log intensity, higher = more binding, comparable within an allelic series) with HOXB9 [1]; 10 upbm affinity estimate (log intensity, higher = more binding, comparable within an allelic series) with HOXC10 [13]; 9.08 upbm affinity estimate (log intensity, higher = more binding, comparable within an allelic series) with HOXB6 [27]; 8.56 upbm affinity estimate (log intensity, higher = more binding, comparable within an allelic series) in the test with HOXB9 [4]; 9.57 upbm affinity estimate (log intensity, higher = more binding, comparable within an allelic series) in the test with MSX2 [17]; 10 upbm affinity estimate (log intensity, higher = more binding, comparable within an allelic series) in the test with HOXC10 [14]. For the same sequence, the binding signal with MSX2 [20] is 9.35 upbm affinity estimate (log intensity, higher = more binding, comparable within an allelic series); in the test with HOXB9 [5] it was 8.45 upbm affinity estimate (log intensity, higher = more binding, comparable within an allelic series); in the test with MSX2 [25], 9.38 upbm affinity estimate (log intensity, higher = more binding, comparable within an allelic series); in the test with HOXB6 [28], 8.9 upbm affinity estimate (log intensity, higher = more binding, comparable within an allelic series).
With AGCCGCAG, the binding signal is 8.34 upbm affinity estimate (log intensity, higher = more binding, comparable within an allelic series) with HOXB9 [1]; 9.2 upbm affinity estimate (log intensity, higher = more binding, comparable within an allelic series) with PAX4 [15]; 9.21 upbm affinity estimate (log intensity, higher = more binding, comparable within an allelic series) in the test with PAX4 [16]; 8.11 upbm affinity estimate (log intensity, higher = more binding, comparable within an allelic series) with HOXB9 [4]; 9.46 upbm affinity estimate (log intensity, higher = more binding, comparable within an allelic series) with MSX2 [17]; 9.21 upbm affinity estimate (log intensity, higher = more binding, comparable within an allelic series) in the test with PAX4 [18]. Besides, the binding signal in the test with PAX4 [19] is 9.11 upbm affinity estimate (log intensity, higher = more binding, comparable within an allelic series); with MSX2 [20], 9.43 upbm affinity estimate (log intensity, higher = more binding, comparable within an allelic series); in the test with PAX4 [21], 9.12 upbm affinity estimate (log intensity, higher = more binding, comparable within an allelic series); with HOXB9 [5] it was 8.24 upbm affinity estimate (log intensity, higher = more binding, comparable within an allelic series); with MSX2 [25], 9.5 upbm affinity estimate (log intensity, higher = more binding, comparable within an allelic series); with PAX4 [26] it was 9.18 upbm affinity estimate (log intensity, higher = more binding, comparable within an allelic series).
